Most compounds without a hit are left out; they make up all but 7.8% or so of the library.
HCV inh: blocks hepatitis C virus; Huh7.5.1 HCVcc-Cre infection, luciferase reporter, 44 h; Potency, µM (doses to about 41.8 µM), for the others: top-dose activity change, negative = inhibition, usual class: inhibitors; hit rate 3.4% among 340,000; AID 651820; active = well fitted inhibition curve with a large enough effect; inconclusive = small, poorly fitted or top-dose-only effect, or another doubt; inactive = no such curve, though single readings can be large or run the other way; note: potency is the fitted concentration of half-maximal effect
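Compounds are dispensed onto cells plated 4 h earlier at 1,000 per well, with HCVcc-Cre virus (about 0.5 moi) added next. Following 44 h of culture, luminescent signal is measured for 15 sec after 15 min with substrate at room temperature.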
Vaccinia mCherry: inhibitors of vaccinia virus infection (mCherry reporter signal); Potency, µM (top dose mostly 36.5 µM), inactives show top-dose activity change, negative = inhibition, most hits filed as inhibitors; hit rate 0.63% among 310,000; Vaccinia virus mCherry reporter infection, fluorescence; calls by dose curve; tested in A549 cells; note: potency is the fitted concentration of half-maximal effect; nearly all actives have a fitted effect of over 35% in size
MARV entry inh: blocks Marburg virus binding to or entry into cells. Marburg virus pseudotyped entry inhibition, cell reporter. hit rate 1.8% among 300,000. AID 540276. Potency, µM (titrated, usually from 37.8 µM), inactives show at the top dose activity change, negative = inhibition, usual class: inhibitors; calls by dose curve; tested in HEK293 cells; note: potency is the fitted concentration of half-maximal effect
LASV entry inh: Lassa virus entry inhibition; Lassa virus pseudotype entry inhibition, cell reporter; Potency, µM (doses to about 37.9 µM), inactives show at the highest dose activity change, negative = inhibition, hits mostly inhibitors; hit rate 1.2% among 300,000; AID 540256; calls by dose curve; tested in HEK293 cells; note: potency is the fitted concentration of half-maximal effect; nearly all actives have a fitted effect of over 50% in size
HCMV antiviral: blocks human cytomegalovirus replication; HFF cells, HCMV-luciferase reporter, 72 h; hits give low values; activity change, negative = inhibition, % at 57.5 µM; hit rate 4.5% among 410,000; in the data active = activity change below about -60%; inconclusive = no clear call, values can overlap the other calls; inactive = above about -39%
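Steps: HFFs plated, 16 h 37C; compounds added; HCMV-luciferase added to MOI 1 PFU/cell; 72 h 37C; OneGlo reagent, 5 min room temperature; luminescence read, normalized to controls.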
VACV Venus inh: vaccinia inhibition (Venus reporter). Vaccinia virus Venus reporter expression, fluorescence. Potency, µM (highest dose often 36.5 µM), without a hit: at the top dose activity change, negative = inhibition, actives largely listed as inhibitors. hit rate 0.46% among 330,000. AID 720580; calls by dose curve; tested in A549 cells; note: potency is the fitted concentration of half-maximal effect; nearly all actives have a fitted effect of over 30% in size
The depositor's hits bear a star; i = inactive; ? = inconclusive; / = not tested or not shown; [ ] = another dose, or the depositor's remark. % is set by controls: 0 for no effect and ±100 for the full control effect.

SMILES	HCV inh	Vaccinia mCherry	MARV entry inh	LASV entry inh	HCMV antiviral	VACV Venus inh
CCN(c1ccccc1)S(=O)(=O)c1ccc(C(=O)Nc2cccc(C)n2)cc1	11µM*	/	/	/	19	/
Cc1ccc(Nc2ccc(N3CCN(C(=O)c4ccc([N+](=O)[O-])cc4Cl)CC3)nn2)cc1	/	-30%	/	?	-36	-23%
Cc1nn(Cc2ccc(C(=O)Nc3ccc(C(=O)OC(C)C)cc3)o2)c(C)c1Cl	?	-6%	?	?	-1	-28%
O[C@H](c1ccc(F)cc1)[C@H](c1ccccc1)N1CCOCC1	/	/	9%	/	/	/
O=C(Nc1nc(-c2ccccn2)cs1)c1cc(S(=O)(=O)N2CCOCC2)ccc1F	?	/	/	/	5	/
Cc1ccc(NC(=O)CN2C(=O)NC(Cc3c[nH]c4ccccc34)C2=O)cc1S(=O)(=O)N1CCCCC1 (stereo not given)	11µM*	?	?	-5%	-8	-28%
FC(F)(F)c1ccc2c(c1)N(CCCN1CCN(CCCl)CC1)c1ccccc1S2	?	/	20µM*	?	-73*	?
CCOCCN1CCN(C2c3ccccc3CSc3ccccc32)CC1 (stereo not given)	22µM*	-22%	13µM*	?	?	-16%
Cc1cc(C(=O)OC(C)C(=O)Nc2nc(-c3ccccc3)cs2)c(C)o1 (stereo not given)	?	11%	?	13µM*	-8	22%
O=C(Nc1cccc(-c2cnc3ccccc3n2)c1)c1cccc(NC(=O)c2ccco2)c1	10µM*	/	12µM*	?	133	/
CCOc1ccc(-n2c(C)c(C(C)=O)c3cc(OC(C)=O)ccc32)cc1	?	/	/	/	-78*	/
O=S(=O)(NCCc1csc2nc(-c3ccc(F)cc3)nn12)c1ccc2c(c1)OCCO2	/	-13%	/	0%[46.1 µM]	-7	-13%
COc1cc(NC(=O)Cn2nc(C(F)(F)F)c3c2CCC3)cc(OC)c1OC	/	-14%	?	-4%[46.1 µM]	9	-12%
CC1CCCCN1C(=O)Cn1cc(C=C2C(=O)N(C)C(=O)N(C)C2=O)c2ccccc21 (stereo not given)	23%	i	-14%	-4%	-63*	-10%
O=C1CCC(=O)N1c1ccccc1-c1ccccc1	15%	/	-3%	?	34	-1%
CCOCCCNC(=O)c1ccc2c(c1)N=C(CC)c1cc(Br)ccc1S2	-29%	-21%	?	?	-88*	?
CSc1ccc(CN(C)C(=O)C(Cc2ccccc2)NC(=O)c2ccccc2)cc1 (stereo not given)	/	-12%	?	?	-67*	-20%
COC(=O)C1=CN(Cc2ccccc2)C=C(C(=O)OC)C1c1cc(F)ccc1F	-23%	-14%	-36%	7.1µM*	-23	-6%
Cc1onc(-c2c(F)cccc2Cl)c1C(=O)Nc1sc2c(c1C(N)=O)CCC2	?	/	?	-28%	-74*	/
Cc1onc(-c2ccccc2)c1C(=O)Nc1sc2c(c1C#N)CCC2	?	/	4.6µM*	?	?	/
CC(C)(CNC(=O)c1cnn(-c2nccc(-c3cccs3)n2)c1C1CC1)N1CCOCC1	/	-11%	/	/	/	-8%
O=S(=O)(c1cccs1)N1CCN(c2ccccc2Cl)CC1	/	-15%	4%	-30%	1	-7%
COc1cc(/C=C(\C#N)c2nc3ccccc3[nH]2)ccc1OCc1ccc(F)cc1	/	-13%	?	-6%[46.1 µM]	-78*	-22%
Cc1cc(Cl)c(S(=O)(=O)N2CCCCCC2)cc1OCC(N)=O	-5%	?	-11%[46.1 µM]	1%	-13	-20%
Cc1cc(-c2ccc(C)c(S(=O)(=O)NCC3CCN(Cc4ccc(F)cc4)CC3)c2)on1	8.9µM*	?	?	?	?	?
SMILES	HCV inh	Vaccinia mCherry	MARV entry inh	LASV entry inh	HCMV antiviral	VACV Venus inh
O=C(Nc1cccc(Cl)c1)Nc1cc(S(=O)(=O)N2CCOCC2)ccc1N1CCCC1	-14%	-29%	?	?	-80*	-27%
COc1cccc(S(=O)(=O)Nc2ccc3c(c2)[C@@H]2C[C@@H](CC(=O)NCc4ccc(Cl)cc4)O[C@@H](CO)[C@@H]2O3)c1	/	-23%	/	/	-78*	-19%
CN1C(=O)C2(c3ccccc31)N(C)CC(c1ccccc1)C21SC(=S)N(Cc2ccco2)C1=O (stereo not given)	10µM*	i	?	?	-62*	-7%
COc1cc(OC)cc(C(=O)NNC(=O)CCNS(=O)(=O)c2ccc(C)c(C)c2)c1	-2%	-5%	-9%	1%	-4	-19%
O=C(Nc1ccccc1F)c1ccc(CN2CCc3ccccc3C2)cc1	11µM*	/	/	/	?	/
CC(C)C[C@H]1COc2c(Cl)cccc2S(=O)(=O)N1	/	/	/	0%[46.1 µM]	-16	/
CCCc1c(-c2cccc(F)c2)ncn1CCc1ccccc1OC	/	-17%	/	/	-74*	-21%
Cc1ccc(NC(=O)C2CCCN(c3nnc(C)c4c(C)n(-c5ccccc5)nc34)C2)cc1Cl (stereo not given)	/	?	/	0%[46.1 µM]	-7	11µM*
Cc1ccc(C(=O)NC(=S)Nc2ccc(NC(=O)c3cccs3)cc2)cc1[N+](=O)[O-]	-10%	-10%	-20%	5%	-78*	-19%
CCOP(=O)(OCC)C(CC)N1CCOCC1 (stereo not given)	10%	/	21%[46.1 µM]	22%	-25	3%
C[n+]1ccc(/C=C/c2ccc([N+](C)(C)C)cc2)c2ccccc21	/	i	/	/	/	458%
Cc1nnc(C)c2c(C)n(Cc3ccc4c(c3)OCO4)c(C)c12	4.5µM*	/	-10%	-2%	?	/
Cc1ccc(-n2c(-c3ccccc3)n[nH]c2=S)cc1	8%	-14%	0%	3%	37	-10%
CN(C)c1cc[n+](CC(=O)c2ccc(-c3ccccc3)cc2)cc1	?	/	?	?	-95*	/
Cc1ccc(S(=O)(=O)C(CNC(=O)COc2ccccc2)c2cccs2)cc1 (stereo not given)	/	1%	/	-15%[46.1 µM]	-10	-2%
COc1ccc(C2C(C#N)=C(N)Oc3cc(O)ccc32)cc1OC (stereo not given)	-19%	/	?	-15%	50	-12%
COc1cccc(-c2cnc(NCc3ccccc3Cl)n2C)c1	/	-30%	?	-28%[46.1 µM]	-25	-29%
COC(=O)c1ccc(OCC2c3cc(OC)c(OC)cc3CCN2C(=O)COc2ccc(Cl)cc2)cc1 (stereo not given)	/	8%	/	3%[46.1 µM]	14	0%
O=C(CSc1nnc(COc2cccc3cccnc23)o1)c1ccc(F)cc1	10µM*	i	-24%	?	-17	-13%
CC[N+](C)(CC)CCOC(=O)[C@@](O)(c1ccccc1)C1CCCCC1	/	/	22%	/	/	/
Cc1nc([N+](=O)[O-])cn1CC(=O)c1ccc2c(c1)OCCO2	/	0%	/	/	/	-14%
Cc1cccc(OCC(=O)Nc2nc3c(s2)CC(C(C)(C)C)CC3)c1C (stereo not given)	/	i	10%[46.1 µM]	5%[46.1 µM]	8	-5%
CCC(=O)Nc1ccccc1-c1nc2ccccc2n(C(C)C(=O)Nc2ccc(OC)cc2)c1=O (stereo not given)	/	-1%	-25%[46.1 µM]	-25%[46.1 µM]	5	-3%

Screening results (PubChem BioAssay)
